Results filed as inconclusive are left out. Active and inactive are the calls of the source. Rule for the calls: active = hit-call score of the fitted dose curve at least 0.9, where 1 is the maximum; inconclusive = response in the unintended direction; inactive = score below 0.9.
Tests used:
[1] = molecular target: human Peroxisome Proliferator-activated Receptor alpha (PPARa), PPARA (gene 5465) (UniProt Q07869); assay: ATG_PPARa_TRANS: Attagene TRANS-FACTORIAL HepG2 Assay for human Peroxisome Proliferator-activated Receptor alpha (PPARa) (AID 2283001);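 for AC50: potency for gain of reporter signal over DMSO so agonist or activator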
In short: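 Cells (HepG2) are transfected with multiple reporter transcription units, exposed to chemical for 24 h, then total RNA is reverse-transcribed and amplified. Labelled products are quantified by capillary electrophoresis; induction is referenced to DMSO.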

[2] = molecular target: human Retinoic Acid Receptor beta (RARb), RARB (gene 5915) (UniProt P10826); assay: ATG_RARb_TRANS: Attagene TRANS-FACTORIAL HepG2 Assay for human Retinoic Acid Receptor beta (AID 2283004)
In short: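 HepG2, transient MRTU transfection, NR–Gal4 chimera, 24 h treatment; RT-PCR plus CE fluorescence detection of reporter mRNA; gain of signal vs DMSO.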

[3] = molecular target: Nuclear receptor subfamily 1 group I member 2 (Homo sapiens) (UniProt O75469); assay: ATG_PXR_TRANS: Attagene TRANS-FACTORIAL HepG2 Assay for human Pregnane X Receptor (PXR) (AID 2283008)
In short: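 Transient HepG2 transfectants carrying multiplexed reporter transcription units; PXR activity read through a Gal4 chimera. 24 h exposure. RT-PCR/CE fluorescence; upward curve fit referenced to DMSO.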

[4] = molecular target: human RAR-related Orphan Receptor beta (RORb), RORB (gene 6096) (UniProt Q92753); assay: ATG_RORb_TRANS: Attagene TRANS-FACTORIAL HepG2 Assay for human RAR-related Orphan Receptor beta (RORb) (AID 2283010)
In short: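 Transfect HepG2 with multiple GAL4-UAS reporter transcription units; dose chemicals for 24 h; isolate RNA, reverse-transcribe and PCR-amplify reporter sequences; label, digest and resolve fragments by capillary electrophoresis; fit increases relative to DMSO.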

[5] = molecular target: Retinoic acid receptor RXR-alpha (Homo sapiens) (UniProt P19793); assay: ATG_RXRa_TRANS: Attagene TRANS-FACTORIAL HepG2 Assay for human Retinoid X Receptor alpha (RXRa) (AID 2283012)
In short: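 Measures exogenous chimeric NR-GAL4 activity in transfected HepG2 liver cells after 24 h of dosing. Induced reporter mRNA was detected by RT-PCR with capillary electrophoresis, and gain of signal was analysed against DMSO.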

[6] = molecular target: human Thyroid Receptor alpha (THRa1), THRA (gene 7067) (UniProt P10827); assay: ATG_THRa1_TRANS: Attagene TRANS-FACTORIAL HepG2 Assay for human Thyroid Receptor alpha (THRa1) (AID 2283014)
In short: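 First, HepG2 cells receive multiple GAL4-UAS reporter units and the chimeric receptor. They are then dosed for 24 h, after which RNA is reverse-transcribed, amplified, labelled, HpaI-cut and sized by capillary electrophoresis; gain relative to DMSO is scored.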

[7] = molecular target: human Vitamin D Receptor (VDR), VDR (gene 7421) (UniProt P11473); assay: ATG_VDR_TRANS: Attagene TRANS-FACTORIAL HepG2 Assay for human Vitamin D Receptor (VDR) (AID 2283022)
In short: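 Fluorescence of labelled reporter cDNA fragments, resolved by capillary electrophoresis, gives mRNA induction after 24 h treatment of HepG2 cells carrying transfected Gal4-fusion reporter units. Activity is fitted in the positive direction with DMSO as baseline.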

[8] = molecular target: Peroxisome proliferator-activated receptor gamma (Homo sapiens) (UniProt P37231); assay: ATG_PPARg_TRANS: Attagene TRANS-FACTORIAL HepG2 Assay for human Peroxisome Proliferator-activated Receptor-gamma (PPARg) (AID 2283007)
In short: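 Transient transfection of HepG2 with GAL4-UAS-driven reporter units; chemical dosing 24 h; total RNA → oligo(dT) RT → PCR with reporter primers → 6-FAM primer extension → HpaI digest 2 h 37 C → capillary electrophoresis. Positive direction vs DMSO.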

[9] = molecular target: human Retinoid X Receptor beta (RXRb), RXRB (gene 6257) (UniProt P28702); assay: ATG_RXRb_TRANS: Attagene TRANS-FACTORIAL HepG2 Assay for human Retinoid X Receptor beta (RXRb) (AID 2283013)
In short: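 Chimeric receptor-Gal4 activity was assessed in transiently transfected human HepG2 cells after 24 h exposure. Transcripts from GAL4-UAS reporters were quantified by fluorescent RT-PCR and capillary electrophoresis, with DMSO as negative control and baseline.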

[10] = molecular target: Retinoic acid receptor alpha (Homo sapiens) (UniProt P10276); assay: ATG_RARa_TRANS: Attagene TRANS-FACTORIAL HepG2 Assay for human Retinoic Acid Receptor alpha (RARa) (AID 2283005)
In short: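 HepG2 cells transiently transfected with multiple reporter units expressing chimeric RARα-GAL4 fusion, with GAL4-UAS-driven reporters. After 24 h compound exposure, reporter mRNA induction quantified by RT-PCR and capillary electrophoresis with fluorescent labeling; gain-of-signal fitted relative to DMSO control.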

[11] = molecular target: human RAR-related Orphan Receptor gamma (RORg), RORC (gene 6097) (UniProt P51449); assay: ATG_RORg_TRANS: Attagene TRANS-FACTORIAL HepG2 Assay for human RAR-related Orphan Receptor gamma (RORg) (AID 2283011);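 for AC50: potency for induction of reporter transcripts above DMSO so activators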
In short: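 Activity is scored as increase in GAL4-UAS reporter mRNA over DMSO, detected by fluorescent RT-PCR and capillary electrophoresis in HepG2 cells transiently expressing a RORg-Gal4 chimera, 24 h after dosing.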

[12] = molecular target: human Retinoic Acid Receptor gamma (RARg), RARG (gene 5916) (UniProt P13631); assay: ATG_RARg_TRANS: Attagene TRANS-FACTORIAL HepG2 Assay for human Retinoic Acid Receptor gamma (RARg) (AID 2283009)
In short: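 TRANS format measured activity of exogenous NR-GAL4 fusion (RARg) in transfected HepG2 liver cells after 24 h dosing. Induced reporter RNA was detected by RT-PCR/capillary electrophoresis fluorescence, analysed in the positive direction against DMSO.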

Measured: AC50

Chain of human Retinoic Acid Receptor gamma (RARg), RARG (gene 5916) (P13631 whole entry, looked up, the tested form may be a part): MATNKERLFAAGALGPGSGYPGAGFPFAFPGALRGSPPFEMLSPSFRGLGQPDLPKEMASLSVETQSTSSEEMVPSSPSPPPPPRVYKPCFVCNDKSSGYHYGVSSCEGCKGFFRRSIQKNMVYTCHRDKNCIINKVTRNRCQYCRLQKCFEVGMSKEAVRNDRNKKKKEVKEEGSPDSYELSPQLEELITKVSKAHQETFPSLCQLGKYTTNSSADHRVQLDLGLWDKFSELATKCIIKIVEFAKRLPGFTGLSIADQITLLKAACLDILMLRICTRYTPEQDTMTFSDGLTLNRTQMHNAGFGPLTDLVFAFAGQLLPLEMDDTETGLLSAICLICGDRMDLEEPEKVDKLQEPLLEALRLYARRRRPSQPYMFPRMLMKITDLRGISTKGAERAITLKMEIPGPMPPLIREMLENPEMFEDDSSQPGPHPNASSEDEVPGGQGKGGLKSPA
Chain of Retinoic acid receptor RXR-alpha (Homo sapiens) (P19793 whole entry, looked up, the tested form may be a part): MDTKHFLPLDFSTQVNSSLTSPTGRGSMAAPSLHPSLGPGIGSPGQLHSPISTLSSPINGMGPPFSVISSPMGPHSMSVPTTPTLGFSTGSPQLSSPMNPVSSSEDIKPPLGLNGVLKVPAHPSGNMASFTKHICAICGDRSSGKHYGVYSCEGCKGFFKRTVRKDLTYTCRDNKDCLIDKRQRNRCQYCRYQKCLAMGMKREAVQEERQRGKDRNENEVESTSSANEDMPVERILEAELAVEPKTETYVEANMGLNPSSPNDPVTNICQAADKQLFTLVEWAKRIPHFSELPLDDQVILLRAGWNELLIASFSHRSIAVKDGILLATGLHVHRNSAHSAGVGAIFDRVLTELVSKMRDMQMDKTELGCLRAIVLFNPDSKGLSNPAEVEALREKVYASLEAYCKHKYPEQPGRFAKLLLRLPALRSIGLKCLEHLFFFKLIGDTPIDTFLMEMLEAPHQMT
Chain of Nuclear receptor subfamily 1 group I member 2 (Homo sapiens) (O75469 whole entry, looked up, the tested form may be a part): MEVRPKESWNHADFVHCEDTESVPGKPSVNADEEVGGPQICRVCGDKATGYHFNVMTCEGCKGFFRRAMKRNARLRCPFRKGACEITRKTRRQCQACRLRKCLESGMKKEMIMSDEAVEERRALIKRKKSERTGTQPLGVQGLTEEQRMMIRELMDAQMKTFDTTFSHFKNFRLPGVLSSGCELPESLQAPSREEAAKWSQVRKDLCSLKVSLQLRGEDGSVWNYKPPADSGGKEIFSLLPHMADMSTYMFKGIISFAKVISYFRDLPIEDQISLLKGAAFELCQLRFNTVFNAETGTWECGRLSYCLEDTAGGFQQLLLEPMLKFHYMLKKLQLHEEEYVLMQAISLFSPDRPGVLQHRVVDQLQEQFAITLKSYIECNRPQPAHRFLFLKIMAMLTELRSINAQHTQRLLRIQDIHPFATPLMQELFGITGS
Chain of human RAR-related Orphan Receptor beta (RORb), RORB (gene 6096) (Q92753 whole entry, looked up, the tested form may be a part): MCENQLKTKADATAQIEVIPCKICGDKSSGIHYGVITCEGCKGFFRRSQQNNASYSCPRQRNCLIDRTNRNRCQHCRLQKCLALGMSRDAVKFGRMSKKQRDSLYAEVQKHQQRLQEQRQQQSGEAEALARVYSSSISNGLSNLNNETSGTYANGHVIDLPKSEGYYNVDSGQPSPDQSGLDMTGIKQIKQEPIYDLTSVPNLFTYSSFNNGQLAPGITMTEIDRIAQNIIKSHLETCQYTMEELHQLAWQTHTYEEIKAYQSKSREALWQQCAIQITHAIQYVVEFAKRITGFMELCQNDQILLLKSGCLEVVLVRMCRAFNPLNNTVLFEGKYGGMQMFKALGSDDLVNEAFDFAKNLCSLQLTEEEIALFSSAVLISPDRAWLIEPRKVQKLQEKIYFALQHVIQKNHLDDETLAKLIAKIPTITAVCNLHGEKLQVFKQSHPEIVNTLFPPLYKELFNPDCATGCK
Chain of human Vitamin D Receptor (VDR), VDR (gene 7421) (P11473 whole entry, looked up, the tested form may be a part): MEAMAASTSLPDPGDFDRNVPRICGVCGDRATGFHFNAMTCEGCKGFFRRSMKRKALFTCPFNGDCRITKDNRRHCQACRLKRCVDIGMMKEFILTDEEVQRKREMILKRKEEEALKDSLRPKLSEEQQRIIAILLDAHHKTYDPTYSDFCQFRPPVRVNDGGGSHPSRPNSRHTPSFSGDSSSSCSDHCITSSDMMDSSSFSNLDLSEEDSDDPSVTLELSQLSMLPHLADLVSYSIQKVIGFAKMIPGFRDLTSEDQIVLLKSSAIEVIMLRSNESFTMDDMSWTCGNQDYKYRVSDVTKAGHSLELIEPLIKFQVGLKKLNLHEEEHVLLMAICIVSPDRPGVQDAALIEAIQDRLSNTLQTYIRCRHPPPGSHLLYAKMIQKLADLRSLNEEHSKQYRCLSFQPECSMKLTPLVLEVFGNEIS
Chain of Retinoic acid receptor alpha (Homo sapiens) (P10276 whole entry, looked up, the tested form may be a part): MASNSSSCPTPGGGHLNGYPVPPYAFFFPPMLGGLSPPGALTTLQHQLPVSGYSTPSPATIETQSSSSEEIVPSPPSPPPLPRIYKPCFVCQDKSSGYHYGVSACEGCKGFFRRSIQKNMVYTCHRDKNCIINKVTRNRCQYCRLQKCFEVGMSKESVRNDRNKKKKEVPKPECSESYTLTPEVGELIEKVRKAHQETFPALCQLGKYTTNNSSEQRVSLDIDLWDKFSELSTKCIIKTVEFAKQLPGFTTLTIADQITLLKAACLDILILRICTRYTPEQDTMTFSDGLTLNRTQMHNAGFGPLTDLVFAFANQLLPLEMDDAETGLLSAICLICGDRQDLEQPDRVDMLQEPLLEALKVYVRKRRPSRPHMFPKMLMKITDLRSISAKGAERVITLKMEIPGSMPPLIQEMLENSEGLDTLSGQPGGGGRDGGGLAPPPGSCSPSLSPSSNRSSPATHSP
Chain of human RAR-related Orphan Receptor gamma (RORg), RORC (gene 6097) (P51449 whole entry, looked up, the tested form may be a part): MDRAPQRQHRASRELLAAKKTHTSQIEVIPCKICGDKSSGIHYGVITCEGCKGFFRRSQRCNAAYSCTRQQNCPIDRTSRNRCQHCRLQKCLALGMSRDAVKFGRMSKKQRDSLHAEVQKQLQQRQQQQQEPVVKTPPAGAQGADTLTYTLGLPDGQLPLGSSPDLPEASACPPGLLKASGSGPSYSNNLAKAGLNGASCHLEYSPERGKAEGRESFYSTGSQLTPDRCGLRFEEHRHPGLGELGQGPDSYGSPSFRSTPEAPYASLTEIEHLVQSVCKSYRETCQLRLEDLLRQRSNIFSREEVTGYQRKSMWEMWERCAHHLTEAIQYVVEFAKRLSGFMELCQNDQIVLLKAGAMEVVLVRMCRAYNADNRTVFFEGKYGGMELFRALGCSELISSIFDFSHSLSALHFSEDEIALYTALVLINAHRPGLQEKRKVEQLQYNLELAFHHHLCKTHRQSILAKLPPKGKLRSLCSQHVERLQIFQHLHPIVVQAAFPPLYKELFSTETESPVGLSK
Chain of Peroxisome proliferator-activated receptor gamma (Homo sapiens) (P37231 whole entry, looked up, the tested form may be a part): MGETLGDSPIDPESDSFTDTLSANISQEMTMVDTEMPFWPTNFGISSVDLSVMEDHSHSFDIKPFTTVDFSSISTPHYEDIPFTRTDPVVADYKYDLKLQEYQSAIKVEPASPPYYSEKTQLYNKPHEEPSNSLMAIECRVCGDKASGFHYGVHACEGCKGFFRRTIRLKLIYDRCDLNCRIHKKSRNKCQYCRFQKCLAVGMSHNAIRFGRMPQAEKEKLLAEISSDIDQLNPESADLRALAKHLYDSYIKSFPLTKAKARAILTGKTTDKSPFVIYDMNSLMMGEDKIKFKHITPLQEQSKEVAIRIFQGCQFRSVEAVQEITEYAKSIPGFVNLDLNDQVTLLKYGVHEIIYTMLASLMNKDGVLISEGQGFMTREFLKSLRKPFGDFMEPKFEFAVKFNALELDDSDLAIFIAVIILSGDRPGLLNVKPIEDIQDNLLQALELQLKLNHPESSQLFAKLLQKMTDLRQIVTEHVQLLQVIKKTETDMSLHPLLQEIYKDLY
Chain of human Peroxisome Proliferator-activated Receptor alpha (PPARa), PPARA (gene 5465) (Q07869 whole entry, looked up): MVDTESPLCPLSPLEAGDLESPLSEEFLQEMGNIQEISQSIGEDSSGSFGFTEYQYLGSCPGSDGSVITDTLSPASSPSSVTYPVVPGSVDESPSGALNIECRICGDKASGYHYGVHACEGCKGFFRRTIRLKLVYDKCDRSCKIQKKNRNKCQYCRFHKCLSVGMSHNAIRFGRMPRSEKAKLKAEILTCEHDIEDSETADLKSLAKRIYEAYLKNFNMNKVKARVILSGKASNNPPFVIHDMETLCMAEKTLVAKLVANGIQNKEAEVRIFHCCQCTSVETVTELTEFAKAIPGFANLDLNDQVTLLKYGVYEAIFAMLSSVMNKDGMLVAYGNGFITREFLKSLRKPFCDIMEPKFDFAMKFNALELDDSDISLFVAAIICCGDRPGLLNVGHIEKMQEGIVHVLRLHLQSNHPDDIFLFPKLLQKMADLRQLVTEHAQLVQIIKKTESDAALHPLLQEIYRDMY
Chain of human Thyroid Receptor alpha (THRa1), THRA (gene 7067) (P10827 whole entry, looked up, the tested form may be a part): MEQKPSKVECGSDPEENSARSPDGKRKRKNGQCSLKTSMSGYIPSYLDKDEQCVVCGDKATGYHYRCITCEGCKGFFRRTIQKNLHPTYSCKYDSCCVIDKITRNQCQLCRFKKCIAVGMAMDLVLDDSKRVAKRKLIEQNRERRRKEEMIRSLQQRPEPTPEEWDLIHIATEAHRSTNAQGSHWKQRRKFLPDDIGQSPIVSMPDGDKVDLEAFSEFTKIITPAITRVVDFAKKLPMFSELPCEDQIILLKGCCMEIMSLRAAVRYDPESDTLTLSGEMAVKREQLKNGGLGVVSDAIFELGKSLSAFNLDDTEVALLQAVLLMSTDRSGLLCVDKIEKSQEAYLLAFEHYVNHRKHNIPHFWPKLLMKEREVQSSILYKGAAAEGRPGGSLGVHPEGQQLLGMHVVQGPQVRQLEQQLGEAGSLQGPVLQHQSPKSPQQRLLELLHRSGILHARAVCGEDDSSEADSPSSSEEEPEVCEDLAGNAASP

CCc1nccnc1C
inactive: [1] | [2] | [3] | [4] | [5] | [6] | [7]

Cc1cccc(OCCOc2cccc(C)c2)c1
inactive: [1] | [3] | [5]
active: [8] 25.7 µM

C=CCCCCCCCCC(=O)OCCCC
inactive: [1] | [3] | [5] | [7]
active: [8] 67.8 µM | [9] 104 µM

O=C(O)CCCCCCCCCC(=O)O
not listed: [2] | [10] | [11] | [12]
inactive: all other assays above

O=C1C=CC(=O)O1
inactive: [1] | [10] | [4] | [11] | [9] | [6]

O=C(O)c1cc(Cl)cc([N+](=O)[O-])c1Cl
inactive: [1] | [8] | [3] | [5] | [6] | [7]

Cc1cccc(C(=O)O)c1
not listed: [2] | [4]
inactive: all other assays above

[Cl][Bi]([Cl])([c]1ccccc1)([c]1ccccc1)[c]1ccccc1
inactive: [3] | [6]
active: [1] 5.11 µM | [8] 1.17 µM | [5] 5.6 µM

CC(C)(C)C(=O)C=Cc1ccc(Cl)cc1
active: [1] 24.7 µM | [8] 26.6 µM | [3] 26.2 µM | [11] 24.4 µM | [9] 24.4 µM
inactive: [5] | [6] | [7]

Cc1cc(C)c(C(=O)O)c(C)c1
inactive: [10] | [8] | [3] | [4] | [11] | [7]
active: [1] 33.7 µM

CC1=Nc2ccc3ccccc3c2C1(C)C
inactive: [1] | [12] | [5] | [9] | [6] | [7]
active: [8] 40.5 µM | [3] 2.65 µM

C=CC(=O)OCCC(=O)O
inactive: [1] | [8] | [3] | [11] | [6]

CCOC(=O)[C@H](C)O
not listed: [2] | [4] | [6] | [8]
inactive: all other assays above

CC1=NN(c2cc(S(=O)(=O)O)ccc2Cl)C(=O)C1N=Nc1ccccc1 (configuration not stated)
not listed: [2] | [7] | [9] | [10]
inactive: all other assays above

Clc1nc2ccccc2s1
not listed: [2] | [6] | [7] | [9]
inactive: all other assays above

NC(=O)NNC(N)=O
not listed: [2] | [4] | [8] | [9]
inactive: all other assays above

— PubChem BioAssay (EPA / NIEHS)
